Assay outcomes as filed in PubChem BioAssay.
Only some compounds are listed: those with a hit (about 21% of all), similar ones and a draw of the others.
ELG1 DNA repair: qHTS screen for small molecules that inhibit ELG1-dependent DNA repair in human embryonic kidney (HEK293T) cells expressing luciferase-tagged ELG1; HEK293T ELG1-luciferase reporter, luminescence, 16 h; DNA damage induced by 5-fluorouridine; Potency, µM (titrated, usually from 46.1 µM), for the others: at the highest dose activity change, negative = inhibition, usual class: inhibitors; 330,000 tested, 2.3% active; further: potency means the concentration at half of the fitted maximal effect; nearly all actives have a fitted effect of over 55% in size
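Luminescence from the luciferase reporter, measured 30 min after ONE-Glo reagent at room temperature, was the read-out. Beforehand, 2,000 cells per well were exposed for 16 hr at 37 °C to 5-fluorouridine together with compound or vehicle.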
Gal4-VP16 FLuc: VP16 counterscreen qHTS for inhibitors of ROR gamma transcriptional activity; AID 2546, 2010; Drosophila S2 Gal4-VP16 UAS-luciferase, luminescence, 20 h; 310,000 tested, 3.5% active; Potency, µM (highest dose often 53.6 µM), for inactives: at the top dose activity, negative = inhibition, hits mostly inhibitors;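 further: Gal4-VP16 expression switched on by copper sulfate through the metallothionein promoter; potency means the concentration at half of the fitted maximal effect; nearly all actives have a fitted effect of over 50% in size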
IL1B secr inh: qHTS for Inhibitors of Inflammasome Signaling: IL-1-beta AlphaLISA Primary Screen | AID 743279, 2014 | THP-1 LPS/ATP IL-1B secretion, AlphaLISA, 16 h; stronger effect = lower value | activity change, % at 57.5 µM | 360,000 tested, 4.7% active; in the data active means activity change below about -50%; inconclusive means mostly about -30% to -49%
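Secreted IL-1B measured by AlphaLISA bead assay after 16 h compound exposure of THP-1 cells; compounds (final up to 57.5 uM) added 1 h before LPS (250 ng/mL) and ATP (1.25 mM) stimulation; lower signal means less secretion.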
TDP1 cell CPT: qHTS for Inhibitors of human tyrosyl-DNA phosphodiesterase 1 (TDP1): qHTS in cells in presence of CPT; chicken DT40 Tdp1-/-;hTDP1 cells + 20 nM CPT, ATP luminescence, 48 h; Potency, µM (series often up to 46.2 µM), without a hit: at the highest dose activity change, negative = growth inhibition, most hits filed as inhibitors; 420,000 tested, 12% active; AID 686979, 2013; further: potency means the concentration at half of the fitted maximal effect; nearly all actives have a fitted effect of over 55% in size
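Chicken DT40 Tdp1-/- cells complemented with human TDP1, 400 cells/well, exposed to compounds plus 20 nM camptothecin for at least 48 h at 37 C; viability read as ATP content by CellTiter-Glo luminescence.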
RORgamma inh: qHTS for inhibitors of ROR gamma transcriptional activity; Potency, µM (titrated, usually from 53.6 µM), without a hit: at the top dose activity change, negative = inhibition, usual class: inhibitors; Drosophila S2 Gal4-RORgamma UAS-luciferase reporter, 20 h; AID 2551, 2010; Nuclear receptor ROR-gamma (Mus musculus), P51450; 310,000 tested, 5.4% active; further: potency means the concentration at half of the fitted maximal effect; nearly all actives have a fitted effect of over 60% in size
Target sequence (P51450 whole entry, looked up, the tested form may be a part): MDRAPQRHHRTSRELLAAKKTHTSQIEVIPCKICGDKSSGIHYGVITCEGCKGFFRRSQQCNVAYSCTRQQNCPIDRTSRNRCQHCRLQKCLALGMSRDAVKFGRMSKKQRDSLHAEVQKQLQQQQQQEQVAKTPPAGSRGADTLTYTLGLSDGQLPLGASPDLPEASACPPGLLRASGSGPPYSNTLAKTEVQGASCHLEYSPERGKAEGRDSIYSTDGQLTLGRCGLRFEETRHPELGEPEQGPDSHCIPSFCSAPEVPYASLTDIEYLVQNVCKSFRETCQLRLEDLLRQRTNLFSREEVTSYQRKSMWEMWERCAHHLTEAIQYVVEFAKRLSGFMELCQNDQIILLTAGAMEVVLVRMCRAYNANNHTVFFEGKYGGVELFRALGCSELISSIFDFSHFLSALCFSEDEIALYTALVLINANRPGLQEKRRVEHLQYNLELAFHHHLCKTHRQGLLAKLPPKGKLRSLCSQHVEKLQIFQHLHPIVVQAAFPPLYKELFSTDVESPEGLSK
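Read-out: Photinus luciferase luminescence; inhibitors lower reporter signal. Insect Schneider cells with Gal4-ROR gamma fusion under metallothionein promoter, UAS reporter; 700 uM final copper sulfate induction, 20 hr, ambient temperature.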
DT40 TDP1 no CPT: qHTS for Inhibitors of human tyrosyl-DNA phosphodiesterase 1 (TDP1): qHTS in cells in absence of CPT | DT40 Tdp1-/- hTDP1 cells, no CPT, ATP luminescence, 48 h | Potency, µM (titrated, usually from 46.2 µM), without a hit: at the highest dose activity change, negative = growth inhibition, actives largely listed as inhibitors | 420,000 tested, 15% active; further: potency means the concentration at half of the fitted maximal effect; nearly all actives have a fitted effect of over 55% in size
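Growth kinetics read by CellTiter-Glo luminescence after ≥48 hr at 37 °C. Cells: DT40 Tdp1-/- stably carrying human TDP1, 400 per well, compound exposure in the absence of CPT (DMSO vehicle).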
The depositor's hits bear a star; ? = inconclusive; / = no result given; [ ] = dose if it differs, or a comment. Unless noted, the call rests on the fitted dose curve; in most records, active means well fitted curve in the direction sought with a large enough effect; inconclusive means small, poorly fitted or top-dose-only effect, or another doubt; inactive means no such curve, though single readings can be large; an effect the other way counts as inactive or inconclusive. On the % scale 0 is the no-effect control and ±100 the full control effect.

SMILES | ELG1 DNA repair | Gal4-VP16 FLuc | IL1B secr inh | TDP1 cell CPT | RORgamma inh | DT40 TDP1 no CPT
O=C(Nc1ccc(Cc2ccncc2)cc1)C1CCC(N2C(=O)C3CC=CCC3C2=O)CC1 (stereo unspecified) | ? | -11.3% | -70.6* | 20.6µM* | 3.1% | 15.8µM*
COC(=O)c1ccccc1NC(=O)CSc1nc(-c2ccco2)cc(C(F)(F)F)n1 | 16.4% | -15.6% | 43.1 | 4.11µM* | ? | 4.61µM*
C[C@@H]1ON(C)[C@H]2C[C@H]3c4[nH]c5ccc(-c6ccc7c(c6)OCO7)cc5c4CCN3C[C@@H]12 | / | / | -19.9 | ? | / | 20.6µM*
COc1cc(C(=O)Nc2ccc(C(F)(F)F)cc2)ccc1OCC(=O)N1CCOCC1 | ? | / | -5.8 | -28.8% | / | ?
COC(=O)c1c(NC(=O)c2cccc(OC)c2)sc2c1CCC(C(C)(C)C)C2 (stereo unspecified) | / | / | / | 5.8% | / | 0.7%
Cc1nc2c(cnn2-c2ccc(Cl)cc2)c(=O)n1-c1ccc(N2CCC(C)CC2)cc1 | ? | 3.8% | / | / | -9.2% | /
CCc1nc(Nc2ccccc2O)c2oc3ccccc3c2n1 | -0.2% | 8.2% | -0.4 | -0.7% | -12.3% | -23.1%
C[C@H]1COc2cccc(N3CCN(Cc4ccccc4F)CC3)c2S(=O)(=O)N1 | / | / | 21.0 | -10.5% | / | ?
Cc1nnc(SCc2nc(-c3ccc(Cl)cc3)no2)n1-c1ccc(F)cc1 | / | / | / | ? | / | 25.9µM*
Cc1[nH]c2ccccc2c1C1(O)C(=O)N(Cc2ccc3c(c2)OCO3)c2ccccc21 (stereo unspecified) | -6.5% | -5.2% | 12.0 | 3.26µM* | 2.9% | 5.17µM*
CCN(C)c1ccc(/C=C/c2ccnc3ccccc23)cc1 | / | / | / | 11.2µM* | / | 11.2µM*
CCOC(=O)N1N=C(c2ccc(OC)cc2)CC1(O)C(F)(F)F (stereo unspecified) | ? | ? | -11.9 | -0.3% | ? | -22.9%
CCCCNC(=O)C1c2ccccc2OCC(=O)N1C1CC1 (stereo unspecified) | / | / | 30.4 | -6.6% | / | -8.7%
CCOC(=O)c1sc2ncn(CC(=O)Nc3ccc(OC)c(Cl)c3)c(=O)c2c1C | / | / | / | 13.5% | / | -8.9%
CC(C)CNC(=O)/C=C/C=C/c1ccc2c(c1)OCO2 | ? | / | -10.8 | -0.5% | / | ?
COc1ccc(C(=O)Nc2ccccc2)cc1S(=O)(=O)Nc1cc(C)on1 | 1.6% | 6.3% | -5.0 | -16.8% | -27.0% | -3.6%
CCCCCn1c(NC(=O)c2ccco2)c(S(=O)(=O)c2ccc(C)cc2)c2nc3ccccc3nc21 | 0.1% | -1.2% | -6.8 | 20.6µM* | ? | 18.4µM*
CC[C@H](C)[C@H](NC(=O)[C@H](CCC(=O)O)NC(=O)[C@H](CO)NC(=O)[C@@H](NC(=O)[C@H](C)N)C(C)C)C(=O)N[C@@H](CCC(N)=O)C(=O)N[C@@H](CC(C)C)C(=O)N[C@@H](CCSC)C(=O)N[C@@H](Cc1cnc[nH]1)C(=O)N[C@@H](CC(N)=O)C(=O)N[C@@H](CC(C)C)C(=O)NCC(=O)N[C@@H](CCCCN)C(=O)N[C@@H](Cc1cnc[nH]1)C(=O)N[C@@H](CC(C)C)C(=O)N[C@@H](C)C(=O)N[C@@H](CO)C(=O)N[C@H](C(=O)N[C@@H](CCC(=O)O)C(=O)N[C@@H](CCCNC(=N)N)C(=O)N[C@@H](CCSC)C(=O)N[C@@H](CCC(N)=O)C(=O)N[C@@H](Cc1c[nH]c2ccccc12)C(=O)N[C@@H](CC(C)C)C(=O)N[C@@H](CCCNC(=N)N)C(=O)N[C@@H](CCCCN)C(=O)N[C@@H](CCCCN)C(=O)N[C@@H](CC(C)C)C(=O)N[C@@H](CCC(N)=O)C(=O)N[C@@H](CC(=O)O)C(=O)N[C@H](C(=O)N[C@@H](Cc1cnc[nH]1)C(=O)N[C@@H](CC(N)=O)C(=O)N[C@@H](Cc1ccccc1)C(=O)O)C(C)C)C(C)C | / | 3.9% | / | / | 21.2% | /
COc1cccc(C2CN(c3ccc(F)cc3F)N=C2c2cccs2)c1OC (stereo unspecified) | ? | 0.8% | 14.1 | 16.4µM* | 4.3% | ?
